Experimental findings from PubChem BioAssay (EPA / NIEHS) are described below.

Molecules are shown by their SMILES. Inconclusive results are not listed. Active and inactive are the calls of the source. How the source made its calls, unless noted: active means hit-call score of the fitted dose curve at least 0.9, where 1 is the maximum; inactive means score below 0.9.

In assay [1] the test system is DIO1 (gene 1733). The experiment in a line: CCTE_GLTED_hDIO1: CCTE's human Deiodinase 1 (DIO1) Inhibition Assay, Great Lakes Toxicology and Ecology Division (GLTED) Lab (AID 2283987; active means hit-call score of the fitted dose curve at least 0.9, where 1 is the maximum;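 further: isolated human DIO1 enzyme in a cell-free setup rather than cells; enzyme activity read as free iodide liberated from substrate via Sandell-Kolthoff colorimetry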). The gist of the method:
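Cell-free human DIO1 enzyme was incubated with test chemical for 3 h, and iodide released from substrate was measured by Sandell-Kolthoff absorbance. Loss of signal versus DMSO baseline indicated inhibition; plates were run in triplicate.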

Assay [2] deals with Nucleoli Translocation, AR (gene 367) (UniProt P10275). Briefly: UPITT_HCI_U2OS_AR_TIF2_Nucleoli_Antagonist: University of Pittsburgh U2OS Androgen Receptor-Transcriptional Intermediary Factor 2 (AR-TIF2) Antagonism High Content Imaging Assay for Nucleoli Translocation (AID 2283997; active means hit-call score of the fitted dose curve at least 0.9, where 1 is the maximum). An outline of the steps:
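U2OS cells co-expressing red-fluorescent-tagged human AR and green-fluorescent-tagged TIF2, imaged by high-content microscopy for nucleolar red fluorescence. Antagonist mode against DHT; primary screen at 20 uM final (0.2% DMSO).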

Assay [3] has the same target. The experiment in a line: UPITT_HCI_U2OS_AR_TIF2_Nucleoli_Agonist: University of Pittsburgh U2OS Androgen Receptor-Transcriptional Intermediary Factor 2 (AR-TIF2) Agonism High Content Imaging Assay for Nucleoli Translocation (AID 2283998; active means hit-call score of the fitted dose curve at least 0.9, where 1 is the maximum). An outline of the steps:
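Cells express human AR fused to red fluorescent protein and TIF2 fused to GFP. Red fluorescence in the nucleolar region was quantified by high-content imaging and fitted as gain-of-signal against a DMSO baseline. Compounds were tested at 0.195 to 50 uM final (0.5% DMSO).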

In assay [4] the target is Ratio of Nucleoli Translocation and Cytoplasm, AR (gene 367) (UniProt P10275). Briefly: UPITT_HCI_U2OS_AR_TIF2_Nucleoli_Cytoplasm_Ratio_Agonist: University of Pittsburgh U2OS Androgen Receptor-Transcriptional Intermediary Factor 2 (AR-TIF2) Agonism High Content Imaging Assay for Ratio of Nucleoli Translocation and Cytoplasm (AID 2284000; active means hit-call score of the fitted dose curve at least 0.9, where 1 is the maximum;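 further: hits raise the red nucleolar to cytoplasm ratio above vehicle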). An outline of the steps: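 U2OS cells expressing RFP-tagged human AR and GFP-tagged TIF2; high-content imaging ratio of nucleolar to cytoplasmic red fluorescence, fitted as gain of signal vs DMSO. Single point at 20 uM final (0.2% DMSO); concentration-response 0.195-50 uM final (0.5% DMSO).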
Ratio of Nucleoli Translocation and Cytoplasm, AR (gene 367), sequence (P10275 whole entry, looked up): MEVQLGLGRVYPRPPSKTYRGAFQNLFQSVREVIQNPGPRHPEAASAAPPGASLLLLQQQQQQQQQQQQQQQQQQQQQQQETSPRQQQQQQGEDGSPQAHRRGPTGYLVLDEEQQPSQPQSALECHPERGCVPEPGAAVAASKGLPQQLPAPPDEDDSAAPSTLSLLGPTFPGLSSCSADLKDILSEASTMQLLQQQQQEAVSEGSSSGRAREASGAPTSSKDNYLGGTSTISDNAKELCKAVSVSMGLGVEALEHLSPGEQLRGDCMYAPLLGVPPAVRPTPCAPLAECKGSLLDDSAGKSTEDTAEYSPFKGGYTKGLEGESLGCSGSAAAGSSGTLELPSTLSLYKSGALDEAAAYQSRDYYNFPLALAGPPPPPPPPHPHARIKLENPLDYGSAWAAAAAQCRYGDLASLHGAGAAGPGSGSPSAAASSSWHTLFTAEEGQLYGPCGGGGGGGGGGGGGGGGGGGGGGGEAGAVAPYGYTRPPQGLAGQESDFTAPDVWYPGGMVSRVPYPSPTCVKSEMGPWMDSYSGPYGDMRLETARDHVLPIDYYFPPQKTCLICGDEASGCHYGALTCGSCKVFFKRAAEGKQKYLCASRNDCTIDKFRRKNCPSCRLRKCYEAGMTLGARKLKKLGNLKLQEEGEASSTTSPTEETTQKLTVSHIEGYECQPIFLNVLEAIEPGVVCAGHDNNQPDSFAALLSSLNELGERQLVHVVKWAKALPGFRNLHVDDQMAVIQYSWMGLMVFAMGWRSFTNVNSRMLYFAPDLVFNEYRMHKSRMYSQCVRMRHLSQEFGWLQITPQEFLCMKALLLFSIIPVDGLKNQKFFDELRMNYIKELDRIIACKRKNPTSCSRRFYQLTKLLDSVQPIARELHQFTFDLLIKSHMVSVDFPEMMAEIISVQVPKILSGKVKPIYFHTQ

Assay [5] is described as follows: CCTE_Harrill_HTTr_Viability_MCF7: CCTE's 6-hour Cell Viability Assessment for the High-Throughput Transcriptomics (HTTr) Platform, in MCF-7 cells cultured in DMEM + 10% fetal bovine serum, Harrill Lab (AID 2284010). An outline of the steps:
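Membrane integrity was scored by high-content imaging of propidium iodide dye exclusion after a 6 h exposure across an eight-point dilution series. Data were fitted bidirectionally relative to DMSO as negative control and baseline.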

Assay [6] is described as follows: CCTE_Harrill_HTTr_Apoptosis_MCF7: CCTE's 6-hour Apoptosis Assessment for the High-Throughput Transcriptomics (HTTr) Platform, in MCF-7 cells cultured in DMEM + 10% fetal bovine serum, Harrill Lab (AID 2284011). An outline of the steps: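 MCF-7 cells in DMEM + 10% fetal bovine serum were exposed to chemicals for 6 hours over an eight-point dilution series. Caspase-3/7 activation was imaged by high content imaging with CellEvent Caspase 3/7 Green; bidirectional fitting used DMSO as baseline.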

A short description of assay [7]: CCTE_Simmons_MITO_max_resp_rate: CCTE's HepG2 Seahorse XF Respirometric Screening Assay at Maximal Respiratory State [uncoupled], Simmons Lab (AID 2284002). Particulars: actives raise or lower the signal. An outline of the steps: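 HepG2 oxygen consumption was read on a Seahorse XF96 after FCCP uncoupler injection, following test compound injection; 7 concentrations, 125 nM–100 uM final, three biological replicates. Bidirectional fitting against DMSO vehicle baseline.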

Assay [8] in a line: CCTE_Simmons_MITO_viability: CellTiter-Glo Viability Assessment for CCTE's HepG2 Seahorse XF Respirometric Screening Assay [post-hoc], Simmons Lab (AID 2284007; active means hit-call score of the fitted dose curve at least 0.9, where 1 is the maximum). An outline of the steps: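 HepG2 cells from the Seahorse XF respirometry run were exposed 90 min to a 7-point series, 125 nM–100 uM final, DMSO vehicle; ATP content then read by luciferase luminescence. Three biological replicates, technical singles; loss of signal fitted versus DMSO.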
Background: In ATP-based viability assays light output follows the ATP content of the culture.

The nature of assay [9]: CCTE_Shafer_MEA_acute_spike_number: CCTE's Neural Acute Assay for Total Number of Spikes, Shafer Lab (AID 2284008).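 On AC50: curve fitted for decrease in spike count so AC50 reflects inhibitors.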 An outline of the steps: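 Primary rat cortical neurons on 16-electrode MEA wells; on DIV 13 or 15, 40-min baseline then 40-min recording with compound (0.03-40 uM) at 37 C. Spikes detected at 8x rms noise; percent change versus baseline, DMSO as negative control.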

Assay [10] in a line: CCTE_Shafer_MEA_acute_firing_rate_mean: CCTE's Neural Acute Assay for Mean Firing Rate, Shafer Lab (AID 2284009).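 Further: analyzed for loss of signal so actives lower firing rate relative to DMSO.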 An outline of the steps: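 Rat primary cortical neurons on 48-well MEA plates, dosed at 0.03-40 uM on DIV 13 or 15; 40 min spontaneous activity recorded at 37 C before and after compound. Spike rate per electrode averaged per well, expressed as percent change from baseline.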

Assay [11] is described as follows: CCTE_Shafer_MEA_acute_burst_number: CCTE's Neural Acute Assay for Single-Electrode Bursts, Shafer Lab (AID 2284013). An outline of the steps: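 Primary rat cortical neurons on 16-electrode MEA wells, treated on DIV 13 or 15 with compound at 0.03-40 uM. Single-electrode burst count from 40-min recordings at 37 C before and after exposure; percent change from baseline per well, DMSO negative control.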

The nature of assay [12]: CCTE_Shafer_MEA_acute_burst_duration_mean: CCTE's Neural Acute Assay for Mean Burst Duration, Shafer Lab (AID 2284014).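 Further: hits are decreases in mean burst duration relative to DMSO controls.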 An outline of the steps:
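Rat primary cortical neurons on 48-well MEA, treated at DIV 13 or 15 with 0.03-40 uM in at least 3 wells. Value is percent change in mean burst duration, comparing 40 min recordings at 37 C before and during exposure.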

The nature of assay [13]: CCTE_Shafer_MEA_acute_per_burst_spike_number_mean: CCTE's Neural Acute Assay for Average Number of Spikes Per Burst, Shafer Lab (AID 2284015).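 Further: hits are decreases in mean spikes per burst versus baseline.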 The gist of the method:
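We recorded spontaneous network firing of rat cortical neurons for 40 min before and 40 min during exposure to compound at 0.03-40 uM, at 37 C. Spikes were detected adaptively at 8x rms noise, and the change in average spikes per burst was fitted against DMSO.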

Assay [14] is described as follows: CCTE_Shafer_MEA_acute_burst_percentage_mean: CCTE's Neural Acute Assay for Percentage of Spikes in a Burst, Shafer Lab (AID 2284017).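 Further: curve fitted for loss of signal so potency reflects decreased burst percentage.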 An outline of the steps:
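Compounds were tested at 0.03-40 uM on primary rat cortical neuron networks grown over microelectrodes, with at least three wells per compound. Spontaneous firing was recorded for 40 min before and 40 min after dosing, and the change in burst percentage was computed per well.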

A short description of assay [15]: CCTE_Shafer_MEA_acute_burst_percentage_std: CCTE's Neural Acute Assay for Standard Deviation of Burst Percentage, Shafer Lab (AID 2284018).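 Further: fitted in the negative direction so actives lower burst percentage SD.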 An outline of the steps: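 Rat primary cortical neurons on 48-well MEAs, DIV 13 or 15, 37 C. 40-min baseline then 40-min recording with compound (0.03-40 uM); well-level SD of per-electrode burst spike percentage, expressed as percent change from baseline.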

The nature of assay [16]: CCTE_Shafer_MEA_acute_per_network_burst_spike_number_std: CCTE's Neural Acute Assay for Standard Deviation of Number of Spikes in a Network Burst, Shafer Lab (AID 2284020).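 Further: fitted for decrease in spike-number SD versus DMSO so actives lower it.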 An outline of the steps:
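Rat primary cortical neurons on 48-well MEA (16 electrodes/well), treated DIV 13 or 15 at 0.03-40 uM, ≥3 wells per compound. 40 min recordings at 37 C before and after dosing; value is percent change in network-burst spike-number SD, negative direction vs DMSO.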

Assay [17] in a line: CCTE_Shafer_MEA_acute_per_network_burst_electrodes_number_mean: CCTE's Neural Acute Assay for Mean Number of Electrodes in a Network Burst, Shafer Lab (AID 2284021).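 Further: curves fitted for decreases only so hits reduce electrodes per burst.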 An outline of the steps: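 Rat primary cortical neurons on 16-electrode MEA wells were recorded 40 min at baseline on DIV 13 or 15, then 40 min after compound (0.03-40 uM), at 37 C. Value is percent change per well, fitted in loss direction versus DMSO.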

The nature of assay [18]: CCTE_Harrill_HTTr_CellCount_MCF7: CCTE's Cell Proliferation Assessment for the High-Throughput Transcriptomics (HTTr) Platform, Harrill Lab (AID 2284012; active means hit-call score of the fitted dose curve at least 0.9, where 1 is the maximum;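 further: cells exposed to compound for six hours; intended direction is loss of nuclei count meaning fewer cells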). An outline of the steps:
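MCF-7 cells were exposed for 6 h to an eight-point dilution series; Hoechst-labeled nuclei were counted by high content imaging. Curves were fitted bidirectionally against DMSO as negative control and baseline, with signal loss indicating reduced cell count.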

Nucleoli Translocation, AR (gene 367), sequence (P10275 whole entry, looked up): as above

Broadly, the AC50 is the concentration giving half of the maximal activity seen. On to `O=C(OC[C@H]1O[C@@H](OC(=O)c2cc(O)c(O)c(OC(=O)c3cc(O)c(O)c(O)c3)c2)[C@H](OC(=O)c2cc(O)c(O)c(OC(=O)c3cc(O)c(O)c(O)c3)c2)[C@@H](OC(=O)c2cc(O)c(O)c(OC(=O)c3cc(O)c(O)c(O)c3)c2)[C@@H]1OC(=O)c1cc(O)c(O)c(OC(=O)c2cc(O)c(O)c(O)c2)c1)c1cc(O)c(O)c(OC(=O)c2cc(O)c(O)c(O)c2)c1`, for which the half-maximal activity concentration (AC50) in [1] was 17.7 µM (active).

`CC(C)=CCCC(C)CCO` (stereo not given): the result in assay [2], in [3], in assay [4], in [5] and in assay [6] was inactive.

With `CC(C)c1cccc(C(C)C)c1N1C(=O)c2ccc(O)cc2C1=O`, the AC50 in assay [7] was 20.3 µM (active). The outcome in [8], in assay [5] and in [6] was inactive.

As to `CC1(C)C(=O)N(Br)C(=O)N1Br`, the molecule was classed as inactive in assay [2], in [3], in assay [4], in [5] and in assay [6].

On to `CCOc1cccc(-n2cc(C(=O)N3CCN(c4cc(C(=O)O)c5ccccc5c4)CC3)nc2-c2ccc(C)cc2)c1`, for which the AC50 in assay [1] is 151 µM (active); in assay [2], 78.4 µM (active). For the same molecule, the outcome in assay [4], in [7], in assay [5] and in assay [6] was inactive.

As to `Cn1c(=O)cc(Oc2ccc(F)cc2F)c2cnc(NCC(C)(C)O)nc21`, the result in assay [7], in assay [8], in assay [5] and in assay [6] was inactive.

For `C1N2CN3CN1CN(C2)C3`, the molecule was classed as inactive in [3], in assay [4], in assay [5] and in assay [6].

`Fc1ccccc1[C@@H](F)COC1CCC(Nc2ncnc3[nH]ncc23)CC1` (stereo not given in full): the results for the AC50 in assay [2] and in assay [7] were 18.3 µM (active) and 13.8 µM (active), respectively. Moreover, the result in assay [3], in [8], in [5] and in [6] was inactive.

Consider `CNS(=O)(=O)c1cc(C(=O)N2CCC(CCN3C4CCC3CC(n3c(C)nc5ccccc53)C4)(c3cccc(F)c3)CC2)c(Cl)cc1F` (stereo not given), for which the result in assay [2] was inactive.

With `CCOC(=O)c1ccc(C2CCC(NC[C@H](O)COc3ccc(O)c(NS(C)(=O)=O)c3)CC2)cc1` (stereo not given in full), the AC50 in assay [1] is 95 µM (active); in [14], 30.2 µM (active). Moreover, the molecule was called inactive in assay [7], in assay [9], in assay [10], in [5], in assay [6] and in assay [11]. For the same molecule, the molecule was called inactive in assay [12], in assay [13], in assay [15], in [16] and in assay [17].

As for `Cc1[nH]cnc1C[C@H]1CCc2c(C)c3ccccc3n2C1=O`, the result in assay [7], in [8], in assay [5], in [6], in assay [18] and in assay [11] was inactive. Also, the call in [12], in assay [13], in assay [15] and in assay [16] was inactive. Moreover, the concentration at half-maximal activity (AC50) in [9] was 4.12 µM (active); in assay [10], 4.13 µM (active); in [14] it was 9 µM (active); in [17], 17.8 µM (active).

In the case of `CCCN(C1CCN(C(=O)C2CCNCC2)CC1)[C@@H]1CCc2ccc(OC)cc2C1`, the outcome in [2], in assay [3], in assay [9], in assay [10], in [5] and in assay [6] was inactive. Moreover, the call in assay [11], in assay [12], in assay [13] and in assay [16] was inactive. Also, the values for the concentration at half-maximal activity (AC50) in assay [14], in assay [15] and in [17] were 11.3 µM (active), 33.1 µM (active) and 5 µM (active), respectively.

Consider `CCNc1ccccc1`, for which the molecule was classed as inactive in assay [2], in assay [3], in assay [4], in assay [5] and in assay [6].

Turning to `Cc1ccc(O)cc1`, the molecule was classed as inactive in [3], in assay [4], in [5] and in assay [6].
